{"source": "PubChem BioAssay AID1233", "about": "(SRMLSC, 2008)", "note": "Measured potencies and affinities stand elsewhere. Activity calls are given as the source filed them.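 The calls were made as follows: active = a dose-response curve fit returns a half-maximal inhibitory concentration, extrapolated values included; inactive = the fit returns no such concentration.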", "data": [{"biological_target": "HMG-CoA reductase [Enterococcus faecalis] (UniProt Q9FD70)", "experiment": "inhibitors of E. faecalis class II HMGR, confirmation, biochemical, Enterococcus faecalis (AID 1233)", "details": "purified E. faecalis HMGR, NADPH absorbance 340 nm kinetics; series mostly up to 100 µM", "values": [{"smiles": "NNC(=O)C1CC1c1ccc(Cl)cc1", "note": "(stereo not drawn)", "outcome": "inactive"}, {"smiles": "ON/C=N/C(=S)Nc1ncc(C(F)(F)F)cc1Cl", "outcome": "inactive"}, {"smiles": "CCSc1nnc(NC(=O)CN2C(=O)C3CC=CCC3C2=O)s1", "note": "(stereo not drawn)", "outcome": "inactive"}, {"smiles": "OCC1CCCN(C(=S)Nc2ccc(Nc3ccccc3)cc2)C1", "note": "(stereo not drawn)", "outcome": "inactive"}, {"smiles": "CCN(Cc1ccncc1)Cc1c(O)ccc2cc(Br)ccc12", "outcome": "inactive"}, {"smiles": "CCOc1ccc(S(=O)(=O)N(C)CCO)cc1-c1nc2c(C(C)(C)C)nn(C)c2c(=O)[nH]1", "outcome": "inactive"}, {"smiles": "Cc1nnc(SCc2ccccc2Cl)n1CC1CCCO1", "note": "(stereo not drawn)", "outcome": "inactive"}, {"smiles": "FC(F)(F)c1cnc(Oc2ccc(-c3nnco3)cc2)c(Cl)c1", "outcome": "inactive"}, {"smiles": "c1ccc(-c2ccnc3nc(N4CCN(c5ccccc5)CC4)nn23)cc1", "outcome": "inactive"}, {"smiles": "CN(C1CCCC1)C1CCN(C(=O)CNC(=O)/C=C/c2ccccc2)CC1", "outcome": "inactive"}, {"smiles": "COc1ccc(-c2nnc(SC(C)C(=O)Nc3ccc4c(c3)OCCO4)o2)cc1", "note": "(stereo not drawn)", "outcome": "inactive"}, {"smiles": "C=CCNC(=O)C(=O)NN=C1CCN(C)CC1", "outcome": "inactive"}, {"smiles": "CN(CCOC(=O)c1cccc(Br)c1)C(C)(C)C", "outcome": "inactive"}, {"smiles": "CN(CCC#N)C(=O)COC(=O)c1ccc(Cl)c(S(=O)(=O)N(C)c2ccccc2)c1", "outcome": "inactive"}, {"smiles": "COc1ccccc1CNC(=O)C1CCCN(S(=O)(=O)c2c(C)[nH]c(=O)[nH]c2=O)C1", "note": "(stereo not drawn)", "outcome": "inactive"}, {"smiles": "COc1ccc2cc(C3NC(=O)c4ccccc4N3)c(Cl)nc2c1", "note": "(stereo not drawn)", "outcome": "inactive"}, {"smiles": "Cc1cc(/C=C(\\C#N)C(=O)NCc2cccs2)c(C)[nH]1", "outcome": "inactive"}, {"smiles": "Cc1ccc(-c2cc(C(=O)NCc3ccc4c(c3)OCO4)[nH]n2)c(O)c1C", "outcome": "inactive"}]}]}
